{"source": "PubChem BioAssay", "data": [{"molecular_target": "Alpha-bungarotoxin (Bungarus multicinctus) (UniProt P60615)", "sequence (P60615 whole entry, looked up)": "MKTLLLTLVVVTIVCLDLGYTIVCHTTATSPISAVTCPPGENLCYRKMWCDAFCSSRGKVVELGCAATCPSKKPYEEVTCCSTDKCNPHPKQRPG", "assay": "alpha-bungarotoxin binders on microarray, profiling panel, artefact control for SMM control protein annotation, biochemical, small-molecule microarray, Alexa647 label, 635/667 nm fluorescence (AID 1117)", "conditions": "alpha-BTX-A647 binding fluorescence, higher = more signal", "values": [{"smiles": "[N-]=[N+]=Nc1ccccc1C[C@]1(C(=O)NCCN2CCOCC2)N=C(c2ccc(OCCCO)cc2)O[C@H]1c1ccccc1", "composite z-score": 0.968}, {"smiles": "CCOC(=O)C[C@H]1[C@H](OC(=O)c2ccc(-c3ccccc3)cc2)[C@@H](NC(=O)c2ccc3ccccc3c2)c2cc(OCCCO)ccc2N1C(=O)Cc1ccc(OC)cc1", "composite z-score": 0.0773}, {"smiles": "CC(C)(C)OC(=O)CC[C@@]1(C(=O)O)N=C(c2ccc(OCCCO)cc2)O[C@@H]1c1ccccc1N=[N+]=[N-]", "composite z-score": 1.15}, {"smiles": "O=C1C[C@]2(c3ccc([N+](=O)[O-])cc3)C(=O)N(CC(F)(F)F)c3cc(CO)ccc3[C@H]2N1CC12CC3CC(CC(C3)C1)C2", "composite z-score": 0.224}, {"smiles": "O=C1OCCC=C[C@H]2OC34C=CCN(c5ccc6ccccc6c5)C(=O)[C@H]3N(CCCCCO)C(=O)[C@@H]4C12", "note": "(stereo not given in full)", "composite z-score": -0.264}, {"smiles": "Cc1cc(C)c(C(O)C2C=CC3C(=O)N(c4ccccc4)C(=O)C3N2Nc2ccc(C#N)cc2)c(C)c1", "note": "(stereo not given)", "composite z-score": 1.79}, {"smiles": "C=C[C@@H](COC(C)=O)N(Cc1ccccc1[N+](=O)[O-])S(=O)(=O)c1ccc(Br)cc1", "composite z-score": 0.864}, {"smiles": "COCCOC(=O)N1C(=O)[C@@]2(c3cc(C#Cc4ccc(OC)cc4)ccc31)[C@H](C(=O)N1CCN(c3ncccn3)CC1)[C@H]1C(=O)O[C@H](c3ccccc3)[C@H](c3ccccc3)N1[C@@H]2c1ccc(O)cc1", "composite z-score": 0.107}, {"smiles": "CCOC(=O)C[C@H]1[C@H](OC(=O)c2ccc(-c3ccccc3)cc2)[C@@H](NC(=O)c2ccc(-c3ccccc3)cc2)c2cc(OCCCO)ccc2N1C(=O)Cc1ccc(OC)cc1", "composite z-score": 0.0738}, {"smiles": "COC(=O)[C@@]1(Cc2ccccc2)[C@H]2c3cc(C(=O)N4CCCC4)n(C)c3C[C@H]2CN1C(=O)c1ccccc1", "composite z-score": 0.455}, {"smiles": "COC(=O)[C@@]1(Cc2ccccc2N=[N+]=[N-])COC(c2ccc(OCCCO)cc2)=N1", "composite z-score": 1.4}, {"smiles": "CC(C)C(=C=CC[C@@H](O)c1ccccc1OCCO)C[C@@H](O)c1ccccn1", "composite z-score": 0.125}, {"smiles": "O=C(O)[C@H]1C[C@H]2C(=O)NCC(=O)N2[C@H]1c1ccc(O)cc1", "composite z-score": 2.03}, {"smiles": "C=CC[C@]1(C(=O)N2CCOCC2)N=C(c2ccc(OCCCO)cc2)O[C@H]1c1ccccc1", "composite z-score": 2.05}, {"smiles": "COc1cc(C(O)C2C=CC3C(=O)N(c4ccccc4)C(=O)C3N2Nc2ccc(C#N)cc2)cc(OC)c1OC", "note": "(stereo not given)", "composite z-score": 2.79}, {"smiles": "O=C1O[C@H](c2ccccc2)[C@H](c2ccccc2)N2[C@H]1[C@@H](C(=O)Nc1nc3ccccc3s1)[C@]1(C(=O)Nc3ccccc31)[C@H]2c1ccc(O)cc1", "composite z-score": 1.27}, {"smiles": "O=C1O[C@@H](c2ccccc2)[C@@H](c2ccccc2)N2[C@@H](c3ccc(O)cc3)[C@]3(C(=O)Nc4ccc(C#CC5(O)CCCCCC5)cc43)[C@@H](C(=O)N3CCCCCCC3)[C@H]12", "composite z-score": 3.03}, {"smiles": "O=C1C=CC(=O)[C@@H]2CC(COc3ccccc3)=C3[C@@H](CCc4ccccc4)OB(O)C[C@@H]3[C@H]12", "composite z-score": 0.361}, {"smiles": "CCOC(=O)C1=CCC(C(C)(C)C)N(S(=O)(=O)c2ccc(C)cc2)C1", "note": "(stereo not given)", "composite z-score": 1.5}, {"smiles": "CCOC(=O)C1=CCC(c2ccc([N+](=O)[O-])cc2)N(S(=O)(=O)c2ccc(C)cc2)C1", "note": "(stereo not given)", "composite z-score": 0.159}, {"smiles": "NCCCCCCNC(=O)[C@H]1C[C@H]2C(=O)NCC(=O)N2[C@H]1c1cccc(OCCO)c1", "composite z-score": 1.37}, {"smiles": "NC(=O)NCC#Cc1ccc2c(c1)[C@]1(C(=O)N2)[C@H](C(=O)NC[C@H](O)c2ccccc2)[C@H]2C(=O)O[C@H](c3ccccc3)[C@H](c3ccccc3)N2[C@@H]1c1ccc(O)cc1", "composite z-score": 2.19}, {"smiles": "O=C1N(CCS(=O)(=O)c2ccccc2)Cc2ccccc2[C@H]2OC(c3ccc(OCCCO)cc3)=N[C@@]12CCS(=O)(=O)c1ccccc1", "composite z-score": 1.97}, {"smiles": "O=C1C2C=CC(C(O)c3ccc(F)cc3)N(Nc3ccccc3)C2C(=O)N1c1ccccc1", "note": "(stereo not given)", "composite z-score": 1.97}, {"smiles": "CCOC(=O)C1=C[C@@H](CC)N(S(=O)(=O)c2ccc(C)cc2)[C@H]1c1ccccc1", "composite z-score": 0.54}, {"smiles": "COc1ccc(CCNC(=O)[C@@]2(c3ccc([N+](=O)[O-])cc3)CC(=O)N(CC34CC5CC(CC(C5)C3)C4)[C@@H]2c2ccc(CO)cc2)cc1", "composite z-score": 0.155}, {"smiles": "CCC[C@@H]1C=C(C(=O)O)[C@H](c2ccc(C)cc2)N1S(=O)(=O)c1ccc(C)cc1", "composite z-score": 1.45}, {"smiles": "[N-]=[N+]=NCc1ccccc1[C@H]1OC(c2ccc(OCCCO)cc2)=N[C@@]1(CCS(=O)(=O)c1ccccc1)C(=O)N1CCOCC1", "composite z-score": 2.59}, {"smiles": "O=C/C=C/c1ccc2c(c1)OCO2", "composite z-score": 0.591}, {"smiles": "COc1ccc(C(O)C2C=CC3C(=O)N(C)C(=O)C3N2Nc2ccccc2)cc1OCc1ccccc1", "note": "(stereo not given)", "composite z-score": 1.79}, {"smiles": "C=C(CCCC)/C(=C/C[C@H](OC(C)=O)c1ccc(CO)o1)c1cnc2ccccc2c1", "composite z-score": 1.73}, {"smiles": "COCCOC(=O)N1C(=O)[C@@]2(c3cc(C#CCCO)ccc31)[C@H](c1ccccc1OCCO)N1[C@H](c3ccccc3)[C@H](c3ccccc3)OC(=O)[C@H]1[C@@H]2C(=O)N1CCN(c2ncccn2)CC1", "composite z-score": 0.994}, {"smiles": "CCCCC(O)C1C=CC2C(=O)N(C3CCCCC3)C(=O)C2N1Nc1ccc(OC)cc1", "note": "(stereo not given)", "composite z-score": 0.914}, {"smiles": "COCCOC(=O)N1C(=O)[C@@]2(c3cc(C#CCNC(N)=O)ccc31)[C@H](c1ccc(OCCO)cc1)N1[C@H](c3ccccc3)[C@H](c3ccccc3)OC(=O)[C@H]1[C@@H]2C(=O)N1CCc2cc(OC)c(OC)cc2C1", "composite z-score": 0.664}, {"smiles": "COc1ccc([Si](C)(C)[C@H]2[C@H](CC(=O)N(CCO)Cc3ccccc3)O[C@@]3(C(=O)N(Cc4cccc(N5CCC5=O)c4)c4ccccc43)[C@@H]2C)cc1", "composite z-score": 1.03}]}]}
